Results from ChEMBL document CHEMBL3988442, “University of Dundee, Small-Polar-MMV Screening Library” (2021).

Tests used:
[1] = molecular target: T1, Aspartate--tRNA(Asp/Asn) ligase (Mycobacterium tuberculosis (strain ATCC 25618 / H37Rv)) (UniProt P9WFW3); experiment: Assay for Asp RNA synthetase-1 from Mycobacterium tuberculosis; assay type: functional; parameters: scale not given: direction of the effect not stated beside the values; conditions: 30 µM; further: in the data most compounds retested in dose-response had high values
T1 sequence (whole entry): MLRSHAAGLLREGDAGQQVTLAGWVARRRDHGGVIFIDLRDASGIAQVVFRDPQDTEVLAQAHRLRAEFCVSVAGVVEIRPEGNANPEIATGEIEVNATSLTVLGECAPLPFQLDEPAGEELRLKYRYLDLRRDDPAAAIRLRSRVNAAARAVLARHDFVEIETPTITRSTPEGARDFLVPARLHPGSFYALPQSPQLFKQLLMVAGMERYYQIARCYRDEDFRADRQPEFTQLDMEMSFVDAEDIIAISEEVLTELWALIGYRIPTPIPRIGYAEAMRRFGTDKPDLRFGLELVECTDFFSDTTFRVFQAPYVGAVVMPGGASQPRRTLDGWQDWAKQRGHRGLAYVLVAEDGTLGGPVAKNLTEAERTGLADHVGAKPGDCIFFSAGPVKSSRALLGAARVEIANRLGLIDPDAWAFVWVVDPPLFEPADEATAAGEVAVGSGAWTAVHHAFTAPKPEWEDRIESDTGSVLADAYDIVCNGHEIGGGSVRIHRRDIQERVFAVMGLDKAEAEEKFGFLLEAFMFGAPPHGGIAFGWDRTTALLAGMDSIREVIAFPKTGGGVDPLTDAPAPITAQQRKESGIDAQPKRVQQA

[2] = molecular target: Shiga toxin 2 (Escherichia coli O157:H7) (UniProt P09385+P09386); experiment: E. coli 0.157:H7 Shiga Toxin SOP - stx2 screening assay; assay type: functional; parameters: scale not given: direction of the effect not stated beside the values; conditions: 30 µM

Row | Structure (SMILES) | Percent Effect [1] [%] | Percent Effect [2] [%]
1 | Cc1cccc(Nc2nccnc2C2CCCN2CC(=O)N(C)C)n1 (configuration not stated) | -7.13 | -29.9
2 | Clc1snnc1CN1CCOC(CNc2cccnn2)C1 (configuration not stated) | -1.85 | -5.91
3 | CCOc1cccc(CNC(=O)NCC(O)c2cccc(F)c2)c1 (configuration not stated) | 9.63 | 16.2
4 | CCOCC(O)CN1CCN(C(=O)CC(C)(C)C)CC1 (configuration not stated) | -3.73 | 14.9
5 | CC(C)CNC(=O)c1c(-n2cnnn2)sc2c1CCC2 | 8.87 | 2.02
6 | Cc1cnn(CCNCC(=O)NCC2(c3ccccc3)CCC2)c1 | 4.12 | 22.9
7 | COc1cccn(CC(=O)N(C)CCOc2cc(C)cc(C)c2)c1=O | 38.9 | -20.3
8 | Cc1nnc(C2Cc3ccccc3CN2Cc2ncc(C(C)(C)C)o2)o1 (configuration not stated) | 0.807 | 8.47
9 | COCCC(=O)N1CCn2c(COCC3CC3)cnc2C1C (configuration not stated) | 3.62 | 5.04
10 | Cc1nccn1C1CCCN(C(=O)c2ccc3c(c2)nnn3C)C1 (configuration not stated) | -1.94 | 16.2
11 | Cc1cccc(CNCc2c(C(C)C)nn(C)c2N2CCOCC2)n1 | 7.04 | 12.3
